Screening data from PubChem BioAssay.
Rows were chosen to be rich in hits. Some 5.4% of all compounds tested hit in one or more screens of this group.
NR0B1 inh: inhibitors of human orphan nuclear receptor DAX1 (NR0B1). HEK293 Gal4-DAX1 luciferase reporter, luminescence. inhibition, % at 6.75 µM. actives 0.99% (n = 340,000);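 active = inhibition above the mean over all tested compounds plus 3 SD, cut at about 4.2% in these data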;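 note: 0% = DAX1-transfected cells with DMSO and 100% = empty-vector control cells with DMSO; inhibition shows as a rise in luminescence from relieved DAX1 repression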
HSF-1 act: increases HSF-1 driven luciferase reporter signal. NIH3T3-HGL HSF-1 luciferase reporter, MG132, 8 h; 100% = twice DMSO control signal. activation, % at 9 µM. actives 1.7% (n = 300,000). AID 504408;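 active = mean replicate activation of at least 50% with a set share of replicates each reaching 50%; inconclusive = only one of those two conditions met; inactive = mean below 50% and too few replicates reaching it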;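 note: 0% = median of the neutral control wells and 100% = twice that signal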
AHR act: human AHR activation; activation, % at 5 µM; AHR-responsive luciferase reporter cells, luminescence; actives 2.5% (n = 320,000); AID 2796; P35869; in the data active = activation above about 47%;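 note: 0% = vehicle wells and 100% = reference agonist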
Target sequence (P35869 whole entry, looked up): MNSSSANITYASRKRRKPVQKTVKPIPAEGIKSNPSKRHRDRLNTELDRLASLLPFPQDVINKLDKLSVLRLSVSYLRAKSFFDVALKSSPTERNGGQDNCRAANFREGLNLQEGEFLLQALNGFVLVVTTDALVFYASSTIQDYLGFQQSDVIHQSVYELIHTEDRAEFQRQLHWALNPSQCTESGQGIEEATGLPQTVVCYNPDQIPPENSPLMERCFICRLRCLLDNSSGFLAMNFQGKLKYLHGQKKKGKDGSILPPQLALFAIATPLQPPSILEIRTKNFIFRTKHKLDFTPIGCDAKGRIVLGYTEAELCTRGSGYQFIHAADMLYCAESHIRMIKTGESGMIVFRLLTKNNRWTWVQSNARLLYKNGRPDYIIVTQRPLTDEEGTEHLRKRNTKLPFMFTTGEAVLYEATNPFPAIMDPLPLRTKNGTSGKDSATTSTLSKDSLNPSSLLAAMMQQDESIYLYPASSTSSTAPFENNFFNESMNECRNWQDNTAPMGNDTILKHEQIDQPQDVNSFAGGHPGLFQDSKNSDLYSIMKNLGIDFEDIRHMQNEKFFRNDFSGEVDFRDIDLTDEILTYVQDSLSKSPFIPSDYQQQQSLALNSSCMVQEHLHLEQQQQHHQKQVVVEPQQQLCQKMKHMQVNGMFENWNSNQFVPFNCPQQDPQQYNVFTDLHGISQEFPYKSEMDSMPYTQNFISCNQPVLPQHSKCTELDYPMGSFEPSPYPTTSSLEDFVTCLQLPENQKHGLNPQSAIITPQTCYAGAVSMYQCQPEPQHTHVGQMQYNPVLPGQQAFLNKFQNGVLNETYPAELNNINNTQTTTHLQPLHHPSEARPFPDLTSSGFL
FXN GAA850 act: activators of GAA850 frataxin (FXN) promoter | HEK293 lucGAA850 FXN promoter luciferase reporter, 24 h; percent of 10 µM SAHA response | activation, % at 6 µM | actives 0.56% (n = 360,000);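 active = activation above the average of all compounds screened plus 3 SD, cutoff fixed separately per campaign, cut at about 7.5% in these data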;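 note: 0% = DMSO wells and 100% = 10 µM SAHA wells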
HSF1 inhib: HSF1 inhibition | NIH3T3-HGL HSE-luciferase, MG132-induced, luminescence 8 h; stronger effect = lower value | activity change, negative = inhibition, % at 7.5 µM (by protocol) | actives 0.77% (n = 300,000) | AID 2098;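 active = more than half of replicate wells show activity change below -50%, luminescence cut by over half; inconclusive = some wells, but at most half, below -50%; inactive = no replicate well below -50%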;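 note: luciferase reports HSF-1 transcriptional activity via heat shock element; 0% = median of DMSO wells and -100% = zero luminescence signal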
* = called active by the depositor; u = inconclusive; x = no result shown.

SMILES	NR0B1 inh	HSF-1 act	AHR act	FXN GAA850 act	HSF1 inhib
COCn1c(-c2cccc(Br)c2)nc2ccccc21	0	21	53*	-2	20
Cc1cccc(OCC(=O)O/N=C(\N)Cc2ccc(Cl)cc2)c1	0	20	0	2	-5
CCOc1ncccc1C(=O)Nc1cccc(-c2nc3cccnc3s2)c1	1	12	50*	3	5
O=C(Nc1ccc2c(c1)OCO2)c1ccc(NC2CC2)c([N+](=O)[O-])c1	0	14	52*	1	4
O=C(C1=C(O)C(=O)N(c2ncccn2)C1c1ccc(Cl)c(Cl)c1)c1ccco1 (stereo not given)	-1	-2	22	1	9
COc1ccc(C(=O)Nc2cc(OC)c(Cl)cc2Cl)cc1	0	0	50*	2	5
O=C(Nc1cccc(NC(=O)c2ccccc2)n1)c1ccccc1	1	12	5	3	5
COc1ccccc1-c1nnc(NC(=O)C(C)SC2=NCCS2)s1 (stereo not given)	1	-10	57*	1	1
O=C(CNC(=O)c1ccc2c(c1)OCCO2)N/N=C/c1ccc(Cl)cc1	-1	-4	3	2	-6
CN(C)/C=C/C1=CC(=O)CC(C)(C)C1	-1	1	-1	3	-6
CCOC(=O)C1(C)CCCN(C(=O)c2ccc(C#N)cc2)C1 (stereo not given)	x	x	x	-2	x
CC(=O)N(C)c1ccc(NC(=O)CCN2C(=O)c3ccccc3C2=O)cc1	1	0	-1	0	1
Nn1c(SC/C=C/c2ccccc2)nnc1-c1ccncc1	-1	37	3	-1	25
CC1CCC(NC(=O)C(=O)Nc2ccc3c(c2)OCO3)CC1 (stereo not given)	2	34	49*	2	21
CCc1onc(C)c1C(=O)Nc1ccc2c(c1)OCO2	1	1	58*	-1	1
CCc1ccc(NC(=O)C(=O)NCC2CCCO2)cc1 (stereo not given)	4.6*	21	3	3	22
CN(Cc1ccon1)Cc1cn[nH]c1-c1ccc(-c2ccccc2)cc1	-2	28	52*	0	8
CC1(C(=O)OCC(=O)Nc2ccc3ccccc3c2)CC1(Cl)Cl (stereo not given)	0	66*	5	6	29
O=c1cc(/C=C/c2c(F)cccc2Cl)[nH]c2ccccc12	0	48	61*	4	11
COC1Cc2ccccc2N(C(N)=O)c2ccccc21 (stereo not given)	3	5	48*	1	3
CCc1cccc(NC(=O)CCCn2nc(C)c3c(C)n(-c4ccccc4)nc3c2=O)c1	-1	3	0	-1	5
O=C(Nc1ccc(C2SCCS2)cc1)c1ccccc1	x	54*	4	3	31
Cc1cc(C)c(NC(=O)Cn2nnc(C(=O)NCc3ccc4c(c3)OCO4)c2N)c(C)c1	0	-3	3	1	-4
O=C1Cc2ccccc2C(=O)N1c1cccc(Cl)c1	0	-55	1	3	-46
O=[N+]([O-])c1cccc(OCCN2CCC(Cc3ccccc3)CC2)c1	5.8*	-3	x	-1	1
SMILES	NR0B1 inh	HSF-1 act	AHR act	FXN GAA850 act	HSF1 inhib
CCCCc1ccc(NC(=O)C2CCCO2)cc1 (stereo not given)	2	63*	2	0	19
CC(=O)c1c(C)[nH]c(C(=O)OCC(=O)NCCC2=CCCCC2)c1C	-2	-5	8	-1	-5
O=C(Nc1nnc(SCC(=O)N2CCCCC2)s1)c1c(F)cccc1F	1	4	1	0	-2
CCOc1ccccc1-c1nc(-c2ccncc2)no1	-1	31	48*	0	9
Cc1c(C(=O)O)cccc1-c1ccc(/C=N/Nc2ccc(Br)cc2)o1	0	13	134*	5	4
Cc1ccc(O)c(C(=O)c2cnc3c(c2)c(-c2ccc(F)cc2)c(C#N)c(=O)n3C)c1	1	63*	0	-2	34
O=C(C1=C(O)C(=O)N(c2ncccn2)C1c1ccc(Cl)cc1)c1ccco1 (stereo not given)	1	6	75*	-2	3
Cc1cc(Nc2ccccc2)nc(NCc2ccccc2)n1	-2	6	19	1	3
COc1ccccc1NC(=O)Cc1nn(C)c(=O)c2ccccc12	-2	30	64*	-3	0
CCN(CC(=O)NCc1ccc(F)cc1)C(=O)c1ccc(COc2ccccc2)cc1	1	7	10	3	6
CN(c1ccc(OCC(=O)NCc2cccnc2)cc1)S(=O)(=O)c1ccc(Cl)cc1	0	31	5	-1	12
N#Cc1ccc(NC(=S)NC(=O)C2CC2)cc1	1	x	x	2	x
Nc1c(-c2ccccc2)cnc2cc(-c3ccccc3)nn12	5.6*	43	x	4	12
c1ccc(-c2csc(-c3cccnc3)n2)cc1	1	13	22	2	16
Nc1cccc(-c2csc(-n3ncc(C(=O)O)c3C(F)(F)F)n2)c1	1	-6	0	1	-7
CSc1ccccc1OCc1cc(C(=O)N2CCCC(C)C2)no1 (stereo not given)	2	50	11	5	17
O=C(CN1CCN(Cc2ccccc2)CC1)N/N=C\C=C/c1ccco1	0	-76	8	3	-69*
Cn1cc(C(=O)N2CCN(c3ccccc3)CC2)c(=O)c2cc(S(=O)(=O)N3CCOCC3)ccc21	1	2	0	-2	-9
O=C(NCCN1CCOCC1)c1ccc(CS(=O)(=O)c2c(Cl)cccc2Cl)o1	7.2*	x	3	-2	x
COc1ccccc1CCNC(=O)c1ccc(NC(=O)CC2SC(N3CCCC3)=NC2=O)cc1 (stereo not given)	-1	-17	3	-1	-3
CCOc1cc(C(=O)Nc2ccc3c(c2)OCO3)ccc1OC(F)F	1	9	51*	5	0
Cc1ccc(-c2[nH]nc(N)c2N=Nc2cccc(Cl)c2C)cc1	-1	x	x	0	x
CC(=O)n1c2ccccc2c2nc3ccccc3nc21	2	14	40	2	2
COc1ccc(F)cc1-c1cc(C(=O)NCc2cccc(Cl)c2)[nH]n1	x	x	x	0	x
Cc1cc(OCC(=O)N(Cc2ccco2)C2CCS(=O)(=O)C2)cc(C)c1Cl (stereo not given)	x	57*	5	0	11
CC(C)CC1Nc2ccc(C(=O)NCCCN3CCCCC3C)cc2NC1=O (stereo not given)	2	-9	0	1	-3
COc1ccc(NC(=S)NC(=O)c2ccc3c(c2)OCCO3)cc1	2	x	3	4	x
CC(c1ccon1)N(C)Cc1cn[nH]c1-c1ccc(-c2ccccc2)cc1 (stereo not given)	0	32	61*	3	13
